# NS1 function inh: inhibitors of influenza NS1 protein function | 270,000 compounds, 0.4% hits | Potency, µM (top dose mostly 46.1 µM); calls by dose curve; further: actives are rising curves; nearly all actives have a fitted effect of over 50% in size
#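 Recovery from NS1-induced slow growth read by OD600 in budding yeast switched to galactose assay medium (pH 6.0, -URA) at 1:100 dilution. Compound 23 nl per well; the matching strain lacking NS1 serves as control.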
# SARS PLpro yeast: blocks SARS-CoV papain-like protease in a yeast assay; S. cerevisiae expressing SARS-CoV PLpro, growth rescue; Potency, µM (series often up to 32.9 µM), usual class: activators; 330,000 compounds, 0.19% hits; calls by dose curve; further: nearly all actives have a fitted effect of over 55% in size
# Pf growth 48h: P. falciparum growth inhibition at 48 hours (one generation); P. falciparum luciferase growth in erythrocytes, 48 h; Potency, µM (highest dose often 28.7 µM), actives largely listed as inhibitors; 310,000 compounds, 5.9% hits; AID 504832
#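 Compounds are pin-transferred into medium, infected erythrocytes (2% hematocrit, 0.1% parasitemia final) are added, and plates sit one parasite generation at 37 C in 5% CO2. Detection reagent is then added and luminescence measured.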
# Pf growth 96h: P. falciparum growth inhibition at 96 hour, primary screen for plastid delayed-death inhibitors; AID 504834; P. falciparum luciferase reporter growth, 96 h; Potency, µM (top dose mostly 28.7 µM), most hits filed as inhibitors; 320,000 compounds, 6.9% hits
#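 Infected RBCs, 2% Hct / 0.05% parasitemia final; luciferase-reporter P. falciparum; cpd 96 h, 37 C, 5% CO2; luciferase detection reagent; luminescence.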
# AMA1-RON2 inh: disrupts binding of P. falciparum AMA1 to RON2; AlphaScreen AMA1-biotinylated RON2 peptide binding; Potency, µM (top dose mostly 58.2 µM), usual class: inhibitors; 360,000 compounds, 0.2% hits; further: nearly all actives have a fitted effect of over 45% in size
#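 AMA1 (3D7) with his tag at 25 nM final met compounds first, then biotinylated RON2 peptide at 25 nM; detection used donor plus acceptor beads, 10 µg/mL apiece, read by AlphaScreen after 30 min at room temperature.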
# HCV inhibitor: HCV inhibition; Huh7.5.1 HCVcc-Cre infection, luciferase reporter, 44 h; Potency, µM (titrated, usually from 41.8 µM), hits mostly inhibitors; 340,000 compounds, 3.4% hits
#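 Luciferase read-out (15 sec integration) after a 15 min room-temperature substrate step quantifies HCVcc-Cre infection. Cells, 1,000 per well, had compound added 4 h post-plating, then virus at ~0.5 moi, and were cultured 44 h.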
# A number is an active result; - = inactive; ? = inconclusive; . = not tested or not shown; [ ] = another dose, or the depositor's remark. Compounds with a hit are over-represented: about 12% of the library has one in this group of screens. Unless noted, the call rests on the fitted dose curve; in most records, active means well fitted curve in the direction sought with a large enough effect; inconclusive means small, poorly fitted or top-dose-only effect, or another doubt; inactive means no such curve, though single readings can be large; an effect the other way counts as inactive or inconclusive.
SMILES,NS1 function inh,SARS PLpro yeast,Pf growth 48h,Pf growth 96h,AMA1-RON2 inh,HCV inhibitor
CC[C@]12c3[nH]c4cc(-c5ccco5)ccc4c3CCN1C(=O)[C@@H](CC(=O)NC/C=C(\C)CCC=C(C)C)C[C@@H]2C(=O)N1CCN(C(=O)C2CC2)CC1,.,-,.,.,-,16µM
CN(C)C(CNC(=O)c1ccc(NS(=O)(=O)c2ccc(F)c(F)c2)cc1)c1ccccc1 (stereo unspecified),.,-,?,-,-,-
CN(C)c1ccc2c(c1[N+](=O)[O-])Cc1ccccc1-2,.,.,.,.,10µM,?
CC(C)C(=O)NNC(=O)C1CC1(c1ccccc1)c1ccccc1 (stereo unspecified),-,-,.,-,-,-
Cc1ccc(NC(=O)[C@@H](NC(=O)c2cccc(S(=O)(=O)N3CCOCC3)c2)C(C)C)cc1C,-,-,?,?,-,10µM
C/C(=N\NC(=O)COc1cccc(C)c1)c1ccc2ccccc2c1O,-,-,?,2.6µM,-,11µM
Cc1ccc(NC(=O)CN2C(=O)NC3(CCCCCCC3)C2=O)cc1C,.,-,-,-,-[11.6 µM],-
COc1cccc(Cl)c1NC(=O)N1CCN(c2ccnc3cc(Cl)ccc23)CC1,-,-,?,?,-,?
Cc1c(C(=O)N2CCN(c3ccccc3)CC2)oc2c(Cl)cccc12,.,-,?,?,-,?
c1ccc(-c2nc(NCCCn3ccnc3)c3oc4ccccc4c3n2)cc1,-,-,3.3µM,2.3µM,-,?
COc1ccc(C(=O)COC(=O)c2cc([N+](=O)[O-])ccc2N2CCOCC2)c(OC)c1,.,-,-,-,-,1µM
Cc1ccc(C)c(OCc2cc(C(=O)N3CCN(c4ccccc4C)CC3C)no2)c1 (stereo unspecified),-,-,-,12µM,-,?
O=C(NCC1CCCN1S(=O)(=O)c1cccs1)c1ccc(F)c(F)c1 (stereo unspecified),.,-,-,-,-,?
OCCCNCc1ccc(N(c2ccccc2)c2ccccc2)cc1,-,-,?,2.3µM,-,?
CCCCn1c(SC(C)C(=O)NCC2CCCO2)nc2cc(C(=O)OC)ccc2c1=O (stereo unspecified),.,-,5.86µM,8.28µM,-,?
CC(=O)Oc1ccc(N(C(C)=O)S(=O)(=O)c2cccs2)c2ccccc12,-,-,4.1µM,.,-,.
COc1ccc(C)cc1NC(C)C(=O)NC(=O)NC1CCCCC1 (stereo unspecified),.,-,13µM,?,?,-
C#CCOCCOCCOCCNc1nc(N2CCOCC2)nc(N2CCN(C(=O)[C@H](Cc3cc4ccccc4[nH]3)n3cc([C@@H](N)CC(C)C)nn3)CC2)n1,-,-,2.3µM,4.1µM,-,-
COCCN(CC(=O)Nc1cccc(C)c1C)C(=O)c1oc2c(Cl)cccc2c1C,.,-,9.3µM,?,-,?
CCCCn1c(SC(C)C(N)=O)nc2cc(C(=O)OC)ccc2c1=O (stereo unspecified),-,-,-,?,-,?
CC(C)(C)OC(=O)N1CCC[C@H]1C(=O)Nc1ccc(C#N)cc1,-,-,-,-,-,-
COc1ccc([C@@H]2CC=C(C(=O)O)[C@H](c3ccc(C)cc3)N2S(=O)(=O)c2ccc(C)cc2)cc1OC,.,-,.,.,-,-
CC(NC(=O)CCc1nnc(-c2ccc(-c3ccccc3)cc2)o1)c1nc2ccccc2[nH]1 (stereo unspecified),-,-,?,-,-,-
O=C(NCCCN1CCCCC1)c1ccc2c(c1)NC(=O)c1ccccc1S2,-,-,?,?,-,10µM
CCCCN(CC)CCNC(=O)c1cc2c(=O)[nH]c3ccc(C)cc3c2s1,-,-,8.28µM,-,-,?
SMILES,NS1 function inh,SARS PLpro yeast,Pf growth 48h,Pf growth 96h,AMA1-RON2 inh,HCV inhibitor
COc1cc(C(=O)Nc2ccc3nc4n(c(=O)c3c2)CCCCC4)cc(OC)c1OC,-,?,-,2.6µM,-,11µM
C[C@H]1CCC[C@H](O)CCCCCc2cc(O)cc(O)c2C(=O)O1,-,-,?,12µM,-,-
COc1ccc(OC)c(NC(=O)CN(c2ccc(C(C)C)cc2)S(=O)(=O)c2c(C)noc2C)c1,?,-,.,10µM,-,?
COc1ccc(COC(=O)C2=C(C)NC(=O)NC2c2ccc(OC)c(OC)c2)cc1 (stereo unspecified),-,-,?,-,-,-
COc1ccccc1P(=O)(c1ccccc1)c1ccc([N+](=O)[O-])cc1 (stereo unspecified),-,-,-[0.00184 µM],-,-,-
COc1ccc(S(=O)(=O)NNC(=O)Nc2ccc(F)cc2)cc1,.,.,.,.,-,-
COc1ccc(NC(=O)CN(c2ccc(OC)cc2)S(=O)(=O)c2c(C)nn(C)c2C)cc1,-,-,?,-,-,-
CCOc1cc(C2NC(=O)NC(C)=C2C(=O)OCc2ccccc2)ccc1O (stereo unspecified),-,-,2.3µM,-,-,-
COc1ccc(-n2c(C)cc(C(=O)CSc3nnc(-c4ccoc4C)n3C)c2C)cc1,-,-,9.3µM,.,-,?
CC(C)N1CCN(Cc2cnc(N3CCCC3)s2)CC1CCO (stereo unspecified),-,-,-,9.28µM,-,-
COc1ccc(Cc2nnc(Nc3ccccc3OC)[nH]c2=O)cc1,.,-,?,-,-,2.8µM
O=C(Cc1coc2cc(O)ccc12)NNC(=O)c1ccc(Br)s1,.,-,.,.,-[11.6 µM],-
CC(Oc1ccc(Br)cc1)C(=O)Nc1ccc(N2CCOCC2)cc1N1CCOCC1 (stereo unspecified),.,-,12µM,10µM,-,?
Cc1c(NC(=O)c2cnc(Cl)c(Cl)c2)c(=O)n(-c2ccccc2)n1C,-,-,-,-,-,-
COCCN(C(=O)c1cc(CN2C(=O)c3ccccc3C2=O)ccc1OC)c1c(N)n(CC(C)C)c(=O)[nH]c1=O,.,.,.,.,-,-
CCCn1c(SCC(=O)Nc2cccc(C(=O)OC)c2)nnc1-c1cccnc1,-,-,-,10.4µM,-,-
OC1(CNCc2cn[nH]c2-c2cc3ccccc3o2)CCCCC1,-,-,-,-,-,?
COC(=O)c1ccc2c(=O)n(CCN3CCOCC3)c(SCC(=O)C(C)(C)C)nc2c1,-,-,?,13.1µM,-,-
CCC(=NC1CCN(Cc2ccccc2)CC1)c1c(O)[nH]c(=O)[nH]c1=O,-,-,?,5.2µM,-,-
O=C(c1cc(-c2ccncc2)nc2ccc(Cl)cc12)N1CCN(Cc2ccc3c(c2)OCO3)CC1,-,-,?,-,?,?
COc1ccc(C(C)(O)c2nc(-c3cnc4ccccc4c3)cs2)cc1 (stereo unspecified),.,.,.,.,-,.
CCN(CC)CCN1C(=O)C(=O)/C(=C(/O)c2ccc(OC(C)C)cc2)C1c1ccncc1 (stereo unspecified),-,-,.,14.7µM,-,-
CNC(=S)N(C1=NCC(c2ccc([N+](=O)[O-])cc2)S1)c1ccccc1 (stereo unspecified),-,-,-,13µM,-,-

# From PubChem BioAssay
